High-throughput results (PubChem)
RECQ1 inh-1: RECQ1 (human) helicase inhibition; P46063; RECQ1 DNA unwinding, red fluorescence kinetic read; Potency, µM (top dose mostly 57.3 µM), inactives show at the highest dose activity, negative = inhibition, actives largely listed as inhibitors; actives 0.54% (n = 240,000); AID 2549;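 also: plate controls were vehicle for no effect and no enzyme for full effect; nearly all actives have a fitted effect of over 30% in size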
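50 nM RECQ1T1 preincubated 15 min with compound in Tris pH 8.0 buffer with MgCl2, DTT, Tween-20 and 2.5 ug/ml poly(dI-dC); started with 200 nM TAMRA/BHQ-2 forked duplex and 2 mM ATP. Unwinding read as fluorescence (525/598 nm), two reads 2 h apart.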
BLM inh-1: Bloom syndrome helicase (human) inhibition. recombinant BLM DNA unwinding, fluorescence dequenching. Potency, µM (top dose mostly 56.1 µM), inactives show top-dose activity change, negative = inhibition, actives largely listed as inhibitors. actives 0.2% (n = 350,000). AID 2528;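 also: plate controls were vehicle for no effect and no enzyme for full effect; nearly all actives have a fitted effect of over 35% in size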
TexasRed fluor: Texas Red fluorescence interference in TRb-SRC2 counter-screen; TRb/SRC2 Texas Red total fluorescence interference; Potency, µM (titrated, usually from 106 µM), inactives show at the top dose fluorescence change, negative = quenching; actives 0.29% (n = 280,000); AID 1479; active = well fitted curve in either direction with a large enough effect; inconclusive = small, poorly fitted or top-dose-only effect
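Flags fluorescent or light-absorbing compounds by total fluorescence, S + 2P, at 555 nm excitation and 632 nm emission. Mixture: 20 nM Texas Red SRC2 peptide, 0.6 uM human TRb LBD, 1 uM T3, 5% DMSO; compound exposure 5 h at ambient temperature.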
TRb-SRC2 inh: disrupts binding of human TR beta to SRC2 | P10828 | TRbeta-SRC2 peptide binding, fluorescence polarization; receptor liganded with 1 µM T3 | Potency, µM (series often up to 106 µM), without a hit: top-dose activity change, negative = inhibition, usual class: inhibitors | actives 0.065% (n = 280,000) | AID 1469;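 also: plate controls were bound peptide for no effect and peptide without receptor for full effect; nearly all actives have a fitted effect of over 50% in size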
Target sequence (P10828 whole entry, looked up): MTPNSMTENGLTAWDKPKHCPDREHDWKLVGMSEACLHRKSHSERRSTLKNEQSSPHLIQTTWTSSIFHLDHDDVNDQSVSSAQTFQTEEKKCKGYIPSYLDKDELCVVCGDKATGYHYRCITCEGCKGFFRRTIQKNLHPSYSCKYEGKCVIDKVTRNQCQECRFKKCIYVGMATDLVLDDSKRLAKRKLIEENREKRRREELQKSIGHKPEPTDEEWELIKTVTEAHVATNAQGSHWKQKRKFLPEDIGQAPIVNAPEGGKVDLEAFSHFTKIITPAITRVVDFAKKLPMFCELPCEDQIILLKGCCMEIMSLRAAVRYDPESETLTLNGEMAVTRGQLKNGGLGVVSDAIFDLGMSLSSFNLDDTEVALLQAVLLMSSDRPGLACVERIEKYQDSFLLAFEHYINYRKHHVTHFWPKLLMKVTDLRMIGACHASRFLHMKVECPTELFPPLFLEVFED
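Each compound concentration gave % activity, normalized to unbound and bound Texas Red SRC2 controls, from polarization read after 5 hr ambient incubation with T3-loaded human TRb LBD.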
BLM inh-2: confirmation of inhibitors of human Bloom syndrome helicase BLM. shares compounds with BLM inh-1. BLM DNA unwinding, fluorescence quenching, biochemical. Potency, µM, without a hit: max response, negative = inhibition, hits mostly inhibitors. actives 40% (n = 220);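 also: strand separation dequenches TAMRA so unwinding raises red fluorescence; series mostly up to about 69 µM; nearly all actives have a fitted effect of over 45% in size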
RECQ1 conf: confirmation of human RECQ1 helicase inhibitors | shares compounds with RECQ1 inh-1 | actives 28% (n = 610) | AID 2708 | Potency, µM (doses to about 229 µM), without a hit: top-dose activity change, negative = inhibition, usual class: inhibitors | RECQ1 helicase DNA unwinding, fluorescence; also: nearly all actives have a fitted effect of over 45% in size
ADP FP counter: ADP displacement flagged in RECQ1 inhibitor counter-screen | shares compounds with RECQ1 inh-1 | ADP fluorescence polarization displacement counterscreen | Potency, µM (doses to about 228 µM), for the others: at the top dose activity change, negative = inhibition, most hits filed as inhibitors | actives 27% (n = 530) | AID 2711; also: nearly all actives have a fitted effect of over 45% in size
RECQ1 inh-2: RECQ1 helicase inhibition confirmed, round 2. AID 504841. shares compounds with RECQ1 inh-1. actives 15% (n = 1,100). Potency, µM (titrated, usually from 119 µM), without a hit: at the top dose activity, negative = inhibition, hits mostly inhibitors. recombinant RECQ1 DNA unwinding, red fluorescence; also: nearly all actives have a fitted effect of over 50% in size
* hit, by the source's call; i = inactive; ? = inconclusive; nt = no result given; ! = not active in a repeat; [ ] = another dose, or the depositor's remark. Shown are actives, neighbours in structure and some others; about 0.64% of the full set was active somewhere. Unless noted, calls follow the shape of the dose curve; as a rule, active = well fitted curve in the direction sought with a large enough effect; inconclusive = small, poorly fitted or top-dose-only effect, or another doubt; inactive = no such curve, though single readings can be large; an effect the other way counts as inactive or inconclusive. Unless noted, % is scaled to controls: 0 for no effect and ±100 for the full control effect; potency is read from the fitted curve at half-maximal effect.

SMILES	RECQ1 inh-1	BLM inh-1	TexasRed fluor	TRb-SRC2 inh	others
Cc1ccc(N2C(=O)NC(=O)/C(=C\C=C\c3ccco3)C2=O)cc1C	28.2µM*	-3.2%	9.3%	4.1%
CNC(=O)Oc1cc(C)cc(C(C)C)c1	nt	nt	-3.3%[201 µM]	0.5%[201 µM]
O=C1C(=O)c2ccccc2-c2ccccc21	?	20µM*	-4.0%	?	RECQ1 inh-2=10µM*
CN1CCN(c2ccc(/C=C3\C(=O)NC(=S)N(c4cccc(Br)c4)C3=O)o2)CC1	14.1µM*	-13.4%	-1.2%	0.7%
O=c1[nH]c(=S)n(Cc2ccco2)c(O)c1C=NCc1cccs1	?	6.1%	-20.7%	-2.2%	RECQ1 inh-2=-26.4%
O=C(NC(=O)c1c(F)cccc1F)Nc1ccc(OC(F)(F)C(F)OC(F)(F)F)c(Cl)c1 (stereo unspecified)	nt	nt	2.9%[201 µM]	0.3%[201 µM]
Cc1cccc(N2C(=O)/C(=C/c3ccc(CN(CCC#N)S(C)(=O)=O)o3)C(=O)NC2=S)c1	17.8µM*	-7.7%	6.6%	4.8%
CCOc1ccc(-c2nc3ccc(-c4nc5ccc(N6CCN(C)CC6)cc5[nH]4)cc3[nH]2)cc1	12.6µM*	?	-29.9%	-7.3%	RECQ1 inh-2=5.62µM*!
CCOP(=O)(OCC)OC(Cl)C(Cl)(Cl)Cl (stereo unspecified)	nt	nt	3.0%[201 µM]	-4.5%[201 µM]
C1CC[CH]([Sn]([CH]2CCCCC2)[CH]2CCCCC2)CC1	nt	nt	0.9%[201 µM]	7.0%[201 µM]
Cc1ccc(/C=C2\C(=O)NC(=S)N(c3cccc(F)c3)C2=O)o1	nt	-11.4%	nt	nt
CCn1nc(-c2ccccc2)nc2c(=O)n(C)c(=O)nc1-2	-24.9%	1.41µM*	-5.0%	?
COC(=O)N(C(=O)N1COC2(C(=O)OC)Cc3cc(Cl)ccc3C2=N1)c1ccc(OC(F)(F)F)cc1 (stereo unspecified)	nt	nt	-2.2%[201 µM]	4.2%[201 µM]
COC[C@H](C)N(C(=O)CCl)c1c(C)csc1C	nt	nt	-4.0%[201 µM]	0.1%[201 µM]
Cc1cc(/C=C2\C(=O)NC(=O)N(Cc3ccccc3)C2=O)c(C)n1-c1ccc(Cl)c(C(=O)O)c1	35.5µM*	-3.0%	-4.5%	3.2%
COc1cc(N2CCOCC2)ccc1/C=C1\C(=O)NC(=O)N(Cc2cccs2)C1=O	i	-5.8%	3.2%	2.2%
CCOP(=S)(OCC)SCSCC	nt	nt	-2.0%[201 µM]	-0.1%[201 µM]
C/C(=N\Nc1ccccc1)c1c(O)n(Cc2ccccc2)c(=O)[nH]c1=O	0.6%	-0.3%	0.0708µM*[quencher]	-16.5%[53 µM]
CC1(C)CN=C(NN=C(/C=C/c2ccc(C(F)(F)F)cc2)/C=C/c2ccc(C(F)(F)F)cc2)NC1	nt	nt	-1.0%[201 µM]	1.9%[201 µM]
CCOP(=O)(OCC)C(NC(=O)Cc1ccccc1)C(Cl)(Cl)Cl (stereo unspecified)	-2.8%	0.3%	-6.5%	1.3%
COc1cc(O)c(C(=O)O)c(-c2cc(O)c(O)cc2C)c1	?	4.3%	-5.5%	-7.0%	RECQ1 inh-2=?
Nc1ccc(Cl)cc1C(=O)c1ccccc1Cl	25.1µM*	-8.8%	0.5%	4.0%	RECQ1 inh-2=-20.1%
N#C/C(=C\c1ccc(O)c(O)c1)C(=O)NCCCNC(=O)/C(C#N)=C/c1ccc(O)c(O)c1	0.447µM*	nt	-6.0%	9.7%	BLM inh-2=27.1µM*;RECQ1 conf=0.513µM*
CCCCC/C=C\C/C=C\C/C=C\C/C=C\CCCC(=O)N(Cc1ccc(O)c(Cl)c1)Cc1ccc(O)c(Cl)c1	3.9%	31.6µM*	3.2%	8.4%
Cc1cccc(N2C(=O)NC(=O)/C(=C\c3cccn3-c3ccc(Cl)cc3)C2=O)c1	31.6µM*	-21.8%	5.0%	-5.5%
SMILES	RECQ1 inh-1	BLM inh-1	TexasRed fluor	TRb-SRC2 inh	others
O=C(O)c1ccc(-c2ccc3cc(C45CC6CC(CC(C6)C4)C5)c(O)cc3c2)cc1	20µM*	-1.2%	?	?	RECQ1 conf=100µM*;ADP FP counter=112µM*;RECQ1 inh-2=?
CC(C)OC(=O)C(O)(c1ccc(Br)cc1)c1ccc(Br)cc1	nt	nt	0.5%[201 µM]	2.9%[201 µM]
CN(N=O)c1cc(O)ccc1O	1.58µM*	nt	12.6µM*[quencher]	?
Cc1ccc(-n2c(O)c(/C=N/N3CCCCC3c3cccnc3)c(=O)[nH]c2=S)cc1 (stereo unspecified)	31.6µM*	-5.3%	2.1%	3.5%
O=C1NC(=S)N(c2ccc(F)cc2)C(=O)/C1=C\c1ccoc1	31.6µM*	-17.2%	7.2%	12.9%
COc1ccc(N2C(=O)/C(=C/c3ccc(C)o3)C(=O)NC2=S)cc1	nt	-8.3%	nt	nt
COc1cccc(C(=O)NN(C(=O)c2cc(C)cc(C)c2)C(C)(C)C)c1C	nt	nt	3.0%[201 µM]	-0.2%[201 µM]
Cc1c(COC(=O)C2C(/C=C(\Cl)C(F)(F)F)C2(C)C)cccc1-c1ccccc1 (stereo unspecified)	nt	nt	0.0%[201 µM]	-4.8%[201 µM]
O=C1NC(=O)N(Cc2ccco2)C(=O)/C1=C/C=C/c1ccco1	10µM*	-2.5%	2.7%	2.8%
Cc1cc(C)cc(N2C(=O)NC(=O)/C(=C/c3cccn3-c3ccc(Cl)cc3)C2=O)c1	i	-6.3%	1.3%	-29.7%
C[C@]12CC[C@@H]3c4ccc(OC(=O)N(CCCl)CCCl)cc4CC[C@H]3[C@@H]1CC[C@@H]2O	nt	14.1µM*	nt	nt	BLM inh-2=30.4µM*;RECQ1 conf=?
CCc1ccc(N2C(=O)NC(=O)/C(=C\c3cccn3CCOc3ccc(C(C)C)cc3)C2=O)cc1	25.1µM*	-9.4%	6.1%	7.7%
[Cl][Sn]([c]1ccccc1)([c]1ccccc1)[c]1ccccc1	nt	nt	-0.1%[201 µM]	1.3%[201 µM]
O=C(Cc1cc(=O)[nH][nH]1)N/N=C/c1ccccc1Cl	-8.2%	-4.1%	1413µM*[quencher]	-9.5%
CCNc1nc(Cl)nc(NC(C)(C)C#N)n1	nt	nt	-0.9%[201 µM]	-0.8%[201 µM]
ClC1=C(Cl)C2(Cl)C3C4OC4C(Cl)C3C1(Cl)C2(Cl)Cl (stereo unspecified)	nt	nt	-1.1%[201 µM]	8.2%[201 µM]
Cc1cc(/C=C2\C(=O)NC(=O)N(Cc3ccccc3Cl)C2=O)c(C)n1-c1ccc(C(=O)O)cc1	?	-19.6%	-1.4%	-0.3%
O=CNC(N1CCN(C(NC=O)C(Cl)(Cl)Cl)CC1)C(Cl)(Cl)Cl (stereo unspecified)	nt	nt	0.8%[201 µM]	4.0%[201 µM]
CC(C)CNC(=O)c1c(N)n(Cc2ccc3c(c2)OCO3)c2nc3ccccc3nc12	i	10µM*	0.0%	5.4%	BLM inh-2=-8.5%
O=C1NC(=O)N(Cc2ccc(F)cc2)C(=O)/C1=C\c1ccoc1	25.1µM*	-19.7%	12.6%	7.9%
O=C1NC(=O)N(c2ccc(Cl)cc2)C(=O)/C1=C\c1ccc(Sc2nc3ccccc3[nH]2)o1	25.1µM*	-15.2%	44.7µM*[fluorescent]	?
CO/N=C(/C(=O)OC)c1ccccc1COc1ccccc1C	nt	nt	-0.9%[201 µM]	-5.9%[201 µM]
Cc1ccc(-n2c(C)cc(/C=C3/C(=O)NC(=O)N(Cc4ccco4)C3=O)c2C)cc1	?	-15.2%	5.7%	-6.6%
